Data as given in PubChem BioAssay (NCATS).
Inconclusive results are not listed. Active and inactive are the calls of the source. The call rests on the fitted dose curve; in most records, active means well fitted cell-killing curve with a large enough effect; inconclusive means small, poorly fitted or top-dose-only effect; inactive means no such curve, though single readings can be large or run the other way.

experiment: qHTS of pediatric cancer cell lines to identify multiple opportunities for drug repurposing: Primary screen for SK-N-SH cells (AID 1347098); conditions: SK-N-SH viability, CellTiter-Glo luminescence, 48 h; series mostly up to 57 µM; activity change, negative = cytotoxic: at the top concentration; further: nearly all actives have a fitted effect of over 65% in size
Source text: Drug repurposing or repositioning has been offered as a strategy for drug development in oncology programs. This approach has special potential for childhood cancers and other rare or orphan diseases, where the expected return on new drug development has been a disincentive to pharmaceuticals.
In this project we exploit the poly-pharmacology of drugs to discover new indications via phenotypic screening of a panel of 19 well-characterized cell lines derived from solid tumors seen in children and adolescents. The goal is to identify approved drugs with previously unrecognized anticancer properties that has the potential to reveal new mechanisms and biological processes involved in carcinogenesis or drug resistance. We employed a titration-based paradigm (quantitative high-throughput screening or qHTS), where all compounds were tested at multiple concentrations for their effect on cell viability. Concentration-response curves (CRCs) were derived directly from the primary screen, and both potency and efficacy values were used to identify compounds with robust bioactivity profiles. We screened the NIH Chemical Genomics Center (NCGC) Pharmaceutical Collection (NPC) and Mechanism Interrogation Plate (MIPE) small molecule collections of approved and investigational compounds against these cell lines; and measured metabolically active cells after 48 hours of compound treatment as a proxy for cell viability.
Assay Submitter: Nathalia J. Martinez, National Center for Advancing Translational Sciences, National Institutes of Health, Rockville, MD, USA; email: natalia.martinez@nih.gov
[1] Shen, M et al. Quantitative high-throughput phenotypic screening of pediatric cancer cell lines identifies multiple opportunities for drug repurposing. Oncotarget 2017 Dec 19;9(4):4758-4772. PMID 29435139.
The cells were obtained from University of North Carolina (UNC), Pediatric Preclinical Testing Program (PPT), and Coriell Institute (CI).
qHTS cell viability assay:
Cells were assayed in growth media at a density of 500-1,000 cells/well. Five microliters of cells were dispensed into 1,536-well, white, solid-bottom, TC-treated plates (Greiner Bio One) using a multidrop dispenser and incubated at 37 degrees C, 5% CO2, under a humidified atmosphere for 5 hours. Twenty-three nanoliters of compounds and controls (neutral control DMSO or positive control bortezomib at final concentration of 2.3 µM) were subsequently transferred by Kalypsys pintool. For primary screens, the MIPE collection was tested at 11-point dilutions (final concentrations range from 0.78 nM to 46 µM) and the NPC collection at 8-point dilutions (final concentrations range from 0.59 nM to 46 µM). Compounds tested in follow-up screens were assayed at 11-point dilutions. Cells were incubated for 48 hours, followed by addition of 3 µL of CellTiter-Glo (Promega). After a 15 min incubation at room temperature, samples were analyzed for luminescence intensity using a ViewLux High-throughput CCD imager equipped with clear filters.
On the % scale 0 is the no-effect control and ±100 the full control effect; potency means the concentration at half of the fitted maximal effect.

| Structure (SMILES) | Potency | activity change, negative = cytotoxic |
| --- | --- | --- |
| O=C(NC[C@H](O)CO)c1ccncc1Nc1ccc(I)cc1F | 21.5 µM (active) |  |
| CC[C@H](CC#N)OC(=O)N[C@@H](C)c1cccc(NC(=O)Nc2ccc(-c3cnco3)c(OC)c2)c1 |  | -13.5% (inactive) |
| CC1(C)CC(=O)c2c(C(F)(F)F)nn(-c3ccc(C(N)=O)c(NC4CCC(O)CC4)c3)c2C1 (stereo not given) | 0.304 µM (active) |  |
| CCNC(=O)c1noc(-c2cc(C(C)C)c(O)cc2O)c1-c1ccc(CN2CCOCC2)cc1 | 0.152 µM (active) |  |
| CCNC(=O)[C@H]1O[C@@H](n2cnc3c(N)nc(NCCc4ccc(CCC(=O)O)cc4)nc32)[C@H](O)[C@H]1O |  | 1.33% (inactive) |
| NC1(C(=O)N[C@@H](CCO)c2ccc(Cl)cc2)CCN(c2ncnc3[nH]ccc23)CC1 | 30.4 µM (active) |  |
| O=C(Nc1cccc(C(F)(F)F)c1)Nc1cc(S(=O)(=O)NC2CC2)ccc1-c1ccsc1 |  | -5.33% (inactive) |
| Cc1ccc(C2=Nc3ccc(Cl)cc3OC2)cc1 | 2.15 µM (active) |  |
| CC(=O)O[C@]1(C(C)=O)CC[C@H]2[C@@H]3C=C(Cl)C4=CC(=O)[C@@H]5C[C@H]5[C@]4(C)[C@@H]3CC[C@@]21C | 12.1 µM (active) |  |
| NCC1CCC(C(=O)O)CC1 (stereo not given) |  | 1.01% (inactive) |
| Cc1ccc2c(=O)c3cccc(CC(=O)O)c3oc2c1C | 24.1 µM (active) |  |
| C=CCc1cccc(C=NNC(=O)CN2CCN(Cc3ccccc3)CC2)c1O | 9.61 µM (active) |  |
| COc1ccc2c(c1)c(C1=C(c3c[nH]c4ccccc34)C(=O)NC1=O)cn2CCCN(C)C | 21.5 µM (active) |  |
| CC1=C(CC(=O)O)c2cc(F)ccc2C1=Cc1ccc(S(C)=O)cc1 (stereo not given) | 19.2 µM (active) |  |
| CCn1c(-c2nonc2N)nc2cncc(CNC3CCNCC3)c21 | 24.1 µM (active) |  |
| Nc1ccn([C@@H]2O[C@H](CO)[C@@H](O)[C@H]2O)c(=O)n1 |  | -18.1% (inactive) |
| Clc1ccc(C2(c3ccc(-c4cn[nH]c4)cc3)CCNCC2)cc1 | 24.1 µM (active) |  |
| CN(CC=CC#CC(C)(C)C)Cc1cccc2ccccc12 |  | 27.7% (inactive) |
| C[C@@]1(C(=O)Nc2ccc(F)nc2)CCCN1c1nc(Nc2cc(C3CC3)[nH]n2)c2cccn2n1 | 1.92 µM (active) |  |
| CN1C(=O)C(Cc2c[nH]c3ccccc23)NC1=S (stereo not given) |  | 3.72% (inactive) |

| Structure (SMILES) | Potency | activity change, negative = cytotoxic |
| --- | --- | --- |
| CO[C@H]1/C=C\O[C@@]2(C)Oc3c(C)c(O)c4c(O)c(c5c(nc6cc(C)ccn65)c4c3C2=O)NC(=O)C(C)=CC=C[C@H](C)[C@H](O)[C@@H](C)[C@@H](O)[C@@H](C)[C@H](OC(C)=O)[C@H]1C |  | -6.65% (inactive) |
| CN1CCC[C@H]1CCO[C@](C)(c1ccccc1)c1ccc(Cl)cc1 | 30.4 µM (active) |  |
| CN1CC(=O)NC1=NC(=O)Nc1cccc(Cl)c1 | 8.57 µM (active) |  |
| COc1ccc(-c2ccc3ncc4c(c3c2)n(-c2ccc(N3CCNCC3)c(C(F)(F)F)c2)c(=O)n4C)cn1 | 0.0857 µM (active) |  |
| Nc1ncnc2c1ncn2[C@@H]1O[C@H](CO)[C@@H](O)[C@@H]1O | 15.2 µM (active) |  |
| CC(C)[C@H](O)C(=O)N[C@@H](C)C(=O)N[C@@H]1C(=O)N(C)CCc2ccccc21 |  | 48.3% (inactive) |
| CC1(C)[C@H]2CC[C@]3(C)[C@@H](C(=O)C=C4[C@@H]5C[C@@](C)(C(=O)O)CC[C@]5(C)CC[C@]43C)[C@@]2(C)CC[C@@H]1O |  | 5.09% (inactive) |
| C=C1[C@H](n2cnc3c(=O)[nH]c(N)nc32)C[C@H](O)[C@H]1CO |  | -7.07% (inactive) |
| O=S(=O)(NCCNCC=Cc1ccc(Br)cc1)c1cccc2cnccc12 | 19.2 µM (active) |  |
| NS(=O)(=O)c1cc(Cl)c(Cl)c(S(N)(=O)=O)c1 |  | 14.8% (inactive) |
| CNC1[C@H](O)C(O[C@@H]2C(O)C(O[C@H]3O[C@H]([C@@H](C)NC)CC[C@H]3N)[C@@H](N)C[C@H]2N)OC[C@]1(C)O (stereo not given in full) |  | 7.16% (inactive) |
| COc1ccnc(CS(=O)c2nc3ccc(OC(F)F)cc3[nH]2)c1OC (stereo not given) |  | -29.7% (inactive) |
| Cc1nc(NC(=O)N2CCC[C@@H]2C(N)=O)sc1-c1csc(C(C)(C)C)n1 | 15.2 µM (active) |  |
| CN1[C@H]2CC[C@H]1CC(OC(=O)c1c[nH]c3ccccc13)C2 (stereo not given in full) | 24.1 µM (active) |  |
| COc1nccc(-c2c(-c3ccc(F)cc3)ncn2C2CCNCC2)n1 |  | -11.1% (inactive) |
| COc1ccc(Cn2ccc3ccc(C(=O)NO)cc32)cc1 | 21.5 µM (active) |  |
| CC1CCN(c2cc(N3CCN(C)CC3)ccc2NC(=O)c2cc(C#N)c[nH]2)CC1 | 21.5 µM (active) |  |
| CCCCOCCOc1nc(-c2ccc(C(=O)O)c(F)c2)sc1C | 6.81 µM (active) |  |
| CC(C)(O)CC(=O)NCCn1ccc2ncnc(Nc3ccc(Oc4cccc(C(F)(F)F)c4)c(Cl)c3)c21 | 1.21 µM (active) |  |
| Cc1ccccc1C(C(=O)NC1CCCCC1)N(C(=O)CNc1ccc(C#N)cc1)c1cccc(F)c1 (stereo not given) |  | 14.9% (inactive) |
